The record followed here is PubChem BioAssay (NCATS).

Molecules are shown by their SMILES. Values joined by “and” are separate entries in the source; they are usually repeats but may differ in a detail not shown here. Equal values may be shown once. Inconclusive results are not listed. Active and inactive are the calls of the source. Unless noted, the call rests on the fitted dose curve; in most records, active means well fitted curve in the direction sought with a large enough effect; inconclusive means small, poorly fitted or top-dose-only effect, or another doubt; inactive means no such curve, though single readings can be large; an effect the other way counts as inactive or inconclusive.

Assay [1] is described as follows: Validation of Assay for Modulators of Lamin A Splicing (AID 1459; active means well fitted curve in the direction sought with a large enough effect in the signal ratio; the % refers to the signal ratio;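 further: cells exposed to compound for two days before reading; 0% is about no effect; ratio rise marks activators and ratio drop marks inhibitors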). Summed up:
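Dual-reporter HeLa S3 line (lamin A-EGFP minigene, DsRed2) treated with compounds 48 hrs, 0.5% DMSO final. Endpoint: EGFP/DsRed2 total intensity ratio from laser-scanning microplate cytometry.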

For assay [2], the target named is DNA repair nuclease/redox regulator APEX1 (Homo sapiens) (UniProt P27695). In words: qHTS Validation Assay for Inhibitors of the Human Apurinic/apyrimidinic Endonuclease 1 (APE1) (AID 1705;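 further: TAMRA fluorescence gain over two minutes as APE1 cuts a quenched THF abasic duplex; on the % scale 0 is the no-effect control and ±100 the full control effect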). The gist of the method: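 Substrate: 50 nM final fluorophore/quencher THF-abasic duplex. Enzyme preincubated with compounds 15 min, RT. Progress derived from fluorescence difference, third minus first kinetic read.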

Assay [3] is described as follows: Counterscreen for APE1 Inhibitors: Fluorescent Dye Displacement Validation Assay (AID 1707).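 Further: plate controls were ThO with dsDNA and no compound for no effect and ThO without dsDNA for full effect.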 The gist of the method:
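ThO 250 nM + dsDNA 50 nM (THF abasic site, 5'-TAMRA), Tris-HCl pH7.5/50mM NaCl/2 mM MgCl2/0.01% Tween-20; compounds pin-transferred; ex 480/em 540 nm endpoint. Neutral = no compound; no-DNA ThO wells = negative control.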
Background: Counterscreens check selectivity or assay interference.

Assay [4] is described as follows: qHTS Assay for Lipid Storage Modulators (AID 1519; calls by dose curve; on activity change, negative = inhibition: on the % scale 0 is the no-effect control and ±100 the full control effect). The following applies: Drosophila S3 cells, BODIPY lipid droplet/cell ratio, laser cytometry, cells loaded with oleic acid. The gist of the method: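 Cells seeded at 5,000 per well were treated with compounds over a concentration series and loaded with oleic acid (400 uM, as added). Lipid droplet fluorescence (488 nm excitation, 500-530 nm channel) was read by laser-scanning cytometry and normalized to 20 uM Triacsin C.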

Assay [5] concerns the target Alpha-galactosidase A (Homo sapiens) (UniProt P06280). In words: Counterscreen for Glucocerebrosidase Inhibitors: qHTS Assay for Human alpha-Galactosidase at pH 4.5 (AID 992). Further: 0% is about no effect. Summed up:
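Read-out is 4-methylumbelliferone fluorescence (365 nm excitation, 440 nm emission) after a pH 10 NaOH/glycine stop. Reactions held 2 nM enzyme and 80 uM substrate at pH 4.5 for 20 min at room temperature.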

In assay [6] the target is alpha-glucosidase (Oryza sativa, rice) (UniProt Q653V4). Kind of assay: Counterscreen for Glucocerebrosidase Inhibitors: qHTS Assay for Rice alpha-Glucosidase at pH 5.0 (AID 997).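 Further: 0% = full activity with enzyme and -100% = basal without enzyme.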 The gist of the method:
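Rice alpha-glucosidase (4 nM final) with 400 uM 4-methylumbelliferyl-alpha-D-glucopyranoside in citrate buffer pH 5.0, 20 min at room temperature, stopped at pH 10; fluorescence 365/440 nm, compounds 0.7 nM–77 uM, AC50 from Hill fits.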

The nature of assay [7]: Cell Viability - LYMP2-024 (AID 988).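 Further: plate controls were DMSO only for no effect and 92 µM tetraoctylammonium bromide for full effect; nearly all actives have a fitted effect of over 60% in size.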 Summed up:
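Human lymphoblastoid cells (2500/well) in complete medium were preincubated 5 hr at 37 C, then exposed to compounds for 24 hr at 37 C. Intracellular ATP was read by CellTiter-Glo luminescence; AC50 from Hill-equation fits of concentration-response data.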

Assay [8] is described as follows: Cell Viability - LYMP2-026 (AID 989). Further: on the % scale 0 is the no-effect control and ±100 the full control effect; nearly all actives have a fitted effect of over 50% in size. The gist of the method:
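Human lymphoblastoid cells (2500/well) in complete medium were preincubated 5 hr at 37 C, then exposed to compounds for 24 hr at 37 C. Cellular ATP was read by CellTiter-Glo luminescence; AC50 from Hill-equation fits of concentration-response data.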

Assay [9] can be described thus: Cell Viability - LYMP1-002 - Assay at 24 hr (AID 993). Further: on the % scale 0 is the no-effect control and ±100 the full control effect. The gist of the method:
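Human lymphoblastoid LYMP1-002 cells, 2500/well in complete medium, were treated with compounds for 24 h at 37 C; intracellular ATP was read by CellTiter-Glo luminescence. AC50 values came from Hill-equation fits of qHTS concentration-response data.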

A short description of assay [10]: Cell Viability - LYMP1-002 - Assay at 40 hr (AID 994).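 Further: 0% = DMSO only and full inhibition = 92 µM tetraoctylammonium bromide; nearly all actives have a fitted effect of over 60% in size.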 The gist of the method: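 Human lymphoblastoid cells, 2500/well in complete medium, were preincubated 5 hr at 37 C, then exposed to compounds for 40 hr at 37 C. Intracellular ATP was read by CellTiter-Glo luminescence after 30 min at room temperature; AC50 from Hill-equation fits.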
Setting [11] is: measured here: cell count channel max response.
[12] abbreviates: measured here: lipid channel max response.

Alpha-galactosidase A (Homo sapiens), sequence (P06280 whole entry, looked up): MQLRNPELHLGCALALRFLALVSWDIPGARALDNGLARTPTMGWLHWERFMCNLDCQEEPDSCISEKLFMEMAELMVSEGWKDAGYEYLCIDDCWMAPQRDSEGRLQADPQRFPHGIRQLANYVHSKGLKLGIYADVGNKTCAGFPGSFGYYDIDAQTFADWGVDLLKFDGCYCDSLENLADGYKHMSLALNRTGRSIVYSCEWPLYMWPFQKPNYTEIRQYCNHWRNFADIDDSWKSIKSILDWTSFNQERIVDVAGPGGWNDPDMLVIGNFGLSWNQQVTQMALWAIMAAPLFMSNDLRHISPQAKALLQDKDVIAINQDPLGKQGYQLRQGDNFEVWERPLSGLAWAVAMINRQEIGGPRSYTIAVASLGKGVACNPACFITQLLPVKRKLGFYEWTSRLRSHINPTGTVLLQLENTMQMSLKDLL
DNA repair nuclease/redox regulator APEX1 (Homo sapiens), sequence (P27695 whole entry, looked up): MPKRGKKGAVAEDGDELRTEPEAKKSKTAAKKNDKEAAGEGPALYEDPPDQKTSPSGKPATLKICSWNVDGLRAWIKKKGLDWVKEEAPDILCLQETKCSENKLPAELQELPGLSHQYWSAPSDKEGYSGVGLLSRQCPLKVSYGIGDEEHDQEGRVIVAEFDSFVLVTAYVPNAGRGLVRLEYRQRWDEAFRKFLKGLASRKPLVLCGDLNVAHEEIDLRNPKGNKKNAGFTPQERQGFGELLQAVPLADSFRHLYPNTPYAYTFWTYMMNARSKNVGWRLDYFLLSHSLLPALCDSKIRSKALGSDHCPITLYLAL

On to `CNCCC(Oc1ccccc1OC)c1ccccc1` (stereo not drawn), for which the compound was classed as inactive in [1] and in [3]. Besides, the Potency entry in assay [2] is “inactive”.

On to `COCCc1ccc(OCC(O)CNC(C)C)cc1` (stereo not drawn), for which the result in assay [1] and in assay [3] was inactive. Moreover, the activity change, negative = inhibition in [4] (at 57.5 µM (top of the series)) was 2.43% (inactive). For the same compound, the max response in assay [4] (setting [11]) was -17.2%; in assay [4] (setting [12]), -15.7%. The Potency entry in assay [2] is “inactive”.

For `Cc1ccc(S(=O)(=O)NC(=O)NN2CCCCCC2)cc1`, the compound was classed as inactive in assay [5], in [6], in assay [1] and in assay [3]. For the same compound, the activity change, negative = inhibition in assay [4] (at 25.7 µM (top of the series)) is 0.497% (inactive); in [4] (at 57.5 µM (top of the series)), 9.8% (inactive). Moreover, the max response was 0.635% and 17.7% in assay [4] (setting [11]); 2.19% and 33.1% in assay [4] (setting [12]). In addition, the Potency entry in [2] was “inactive”.

`CCN(Cc1ccncc1)C(=O)C(CO)c1ccccc1` (stereo not drawn): the result in [1] and in assay [3] was inactive. In addition, the Potency result in assay [2] is “inactive”.

For the compound `c1ccc2c(c1)CCCC2C1=NCCN1` (stereo not drawn), the compound was classed as inactive in [1] and in assay [3]. The activity change, negative = inhibition in [4] (at 57.5 µM (top of the series)) was 9.7% (inactive) and 1.83% (inactive). Besides, the max response in assay [4] (setting [11]) is 6.5% and -25.5%; in assay [4] (setting [12]), 18.8% and -24.9%. Moreover, the Potency result in assay [2] was “inactive”.

As to `COc1cc(Cc2cnc(N)nc2N)cc(OC)c1OC`, the Potency result in assay [7], in assay [10] and in assay [2] was “inactive” each time. The compound was classed as inactive in assay [8], in assay [5], in [9], in assay [6], in assay [1] and in [3]. Moreover, in assay [4] (at 25.7 µM (top of the series)), the activity change, negative = inhibition was -1.74% (inactive). For the same compound, the max response in [4] (setting [11]) was -1.95%; in [4] (setting [12]) it was -5.27%.

For the compound `CC(N=C(NC#N)Nc1ccncc1)C(C)(C)C` (stereo not drawn), the result in assay [1] and in assay [3] was inactive. Moreover, in [4] (at 57.5 µM (top of the series)), the activity change, negative = inhibition was 13.9% (inactive) and 0.102% (inactive). Further, the max response is 1.72% and -23.9% in assay [4] (setting [11]); 14.8% and -22.8% in [4] (setting [12]). For the same compound, in [2], the Potency entry is “inactive”.

On to `CC(=O)OC(C)C[N+](C)(C)C` (stereo not drawn), for which the result in [1] and in assay [3] was inactive. In addition, in [4] (at 57.5 µM (top of the series)), the activity change, negative = inhibition is 7.3% (inactive). Moreover, the max response in assay [4] (setting [11]) amounted to 18.4%; in [4] (setting [12]), 29.3%. In addition, the Potency entry in [2] is “inactive”.

`CC1=C(C)C(=O)C(CCCCC#CCCCC#CCO)=C(C)C1=O`: the result in assay [5], in assay [6], in [1] and in assay [3] was inactive. Also, in [4] (at 57.5 µM (top of the series)), the activity change, negative = inhibition is 1.13% (inactive). The max response in assay [4] (setting [11]) is -22.7%; in assay [4] (setting [12]), -21.4%.

Regarding `CCCCCN(CCCCC)C(=O)C(CCC(=O)O)NC(=O)c1ccc(Cl)c(Cl)c1` (stereo not drawn), the call in [1] and in assay [3] was inactive. The activity change, negative = inhibition in [4] (at 57.5 µM (top of the series)) was 2.8% (inactive). Besides, the max response in assay [4] (setting [11]) was -5.79%; in assay [4] (setting [12]) it was -4.23%. Besides, in assay [2], the Potency entry is “inactive”.

For the compound `CCCN1C[C@H](CSC)C[C@@H]2c3cccc4[nH]cc(c34)C[C@H]21`, the result in assay [1] and in [3] was inactive. Moreover, in assay [2], the Potency result is “inactive”.

Regarding `FC(F)(F)c1ccccc1-n1ccnc1`, the outcome in [5], in assay [6], in [1] and in assay [3] was inactive. The activity change, negative = inhibition in assay [4] (at 57.5 µM (top of the series)) is 7.35% (inactive). The max response in assay [4] (setting [11]) stood at 11%; in assay [4] (setting [12]), 25.3%. Besides, the Potency entry in assay [2] is “inactive”.

Consider `N[C@@H](COP(=O)(O)O)C(=O)O`, for which the compound was classed as inactive in assay [5], in assay [6], in [1] and in assay [3]. The activity change, negative = inhibition in assay [4] (at 57.5 µM (top of the series)) was 3.29% (inactive) and -0.662% (inactive). In addition, the max response in assay [4] (setting [11]) was 18.8% and -18.9%; in assay [4] (setting [12]), 26.3% and -20.3%. For the same compound, in [2], the Potency entry was “inactive”.
